Records with an inconclusive call do not appear. Entries that show only a call come without a potency. Active and inactive are the calls of the source. The call rests on the fitted dose curve; in most records, active means well fitted inhibition curve with a large enough effect; inconclusive means small, poorly fitted or top-dose-only effect; inactive means no such curve, though single readings can be large or run the other way.
Assay: qHTS to identify inhibitors of the type 1 interferon - major histocompatibility complex class I in skeletal muscle: primary screen against the NCATS Mechanism Interrogation Plate v5.0 (MIPE) Libary (AID 1347411); further: nearly all actives have a fitted effect of over 65% in size
Conditions: iHSKM cells + IFN-b, HiBiT-tagged MHC-I luminescence, 24 h; series mostly up to 45.8 µM
How it was run: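 IFN-beta-driven (4 ng/ml) HLA-B-HiBit expression in CRISPR-tagged C25cl48 myoblasts; compounds 11-pt, 1:3, max 46 uM, 24 hr exposure; lytic NanoLuc complementation luminescence.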
Potency means the concentration at half of the fitted maximal effect.

| SMILES | Potency |
| --- | --- |
| CC(C)[C@H](CO)Nc1nc(Nc2ccc(C(=O)O)c(Cl)c2)c2ncn(C(C)C)c2n1 | inactive |
| N[C@H](CSC(c1ccccc1)(c1ccccc1)c1ccccc1)C(=O)O | inactive |
| C[C@]12CC[C@@H]3c4ccc(O)cc4C[C@@H](CCCCCCCCCS(=O)CCCC(F)(F)C(F)(F)F)[C@H]3[C@H]1CC[C@H]2O (some centres undefined) | inactive |
| COCCOC(=O)C1=C(C)NC2=C(C(=O)CC(c3ccccc3OC)C2)C1c1cccc(O)c1 (centres undefined) | inactive |
| NC(=O)c1cnc(-c2ccc(C3(N)CCC3)cc2)c(-c2ccccc2)c1 | inactive |
| c1ccc2c(Cc3c[nH]c4ccccc34)c[nH]c2c1 | inactive |
| Clc1ccc(CCC(Cn2ccnc2)Sc2c(Cl)cccc2Cl)cc1 (centres undefined) | inactive |
| COc1cc(N2CCC(N3CCN(C)CC3)CC2)ccc1Nc1ncc(Cl)c(Nc2ccccc2S(=O)(=O)C(C)C)n1 | 18.6 µM (active) |
| Cc1ccc(C(=O)Nc2cccc(C(F)(F)F)c2)cc1Nc1nc(-c2cccnc2)nc2c1cnn2C | 33 µM (active) |
| CCCCCNC(=O)N1CCC(CN(Cc2ccc(Cl)cc2)Cc2ccc([N+](=O)[O-])s2)C1 (centres undefined) | inactive |
| CC(C)(C)c1cc(C(=O)O)c(NC(=O)Nc2ccc3[nH]ncc3c2)s1 | inactive |
| CC(=O)Oc1cc2c(s1)CCN(C(C(=O)C1CC1)c1ccccc1F)C2 (centres undefined) | inactive |
| O=C(O)c1c(Cl)c(Cl)c(Cl)c(Cl)c1-c1c2cc(I)c(=O)c(I)c-2oc2c(I)c(O)c(I)cc12 | 8.29 µM (active) |
| COc1cc(NC(=O)c2ccc(-c3ccc(Cl)cc3)o2)cc(OC)c1 | inactive |
